Structures are written as SMILES. The list shows a part of the results. Calls of active or inactive are those of the source.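 How the source made its calls: active means percent inhibition of 50% or more; inactive means the rest.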

As usually defined, the inhibition is the drop in the measured response relative to a control, in per cent.

The test system of this test is Hepatitis C virus NS3 helicase. As to the kind of experiment: NS3h DNA-binding blockers re-examined – biochemical, fluorescence polarization, ChemBridge library, confirmation (AID 720485). Conditions: NS3h binding to Cy5-dT15 DNA, at 100 µM, active compounds read high.

Take `CCOc1cc(C=C2C(=O)NC(=O)NC2=O)cc(Br)c1OCCOc1ccccc1C`: the inhibition was 23.5% (inactive).

Values taken from PubChem BioAssay AID720485 (Milwaukee Institute for Drug Discovery, 2013).
